# Screening data (PubChem)
# Pf growth 48h: inhibits P. falciparum growth in the first generation, 48 h. P. falciparum luciferase growth in erythrocytes, 48 h. Potency, µM (titrated, usually from 28.7 µM), actives largely listed as inhibitors. 5.9% of 310,000 active. AID 504832; active means well fitted inhibition curve with a large enough effect; inconclusive means small, poorly fitted or top-dose-only effect, or another doubt; inactive means no such curve, though single readings can be large or run the other way
#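 Growth was read as firefly luciferase luminescence after a 48 h, 37 C, 5% CO2 exposure of compounds to reporter-bearing P. falciparum cultures (0.1% parasitemia, 2% hematocrit final) in Albumax-supplemented RPMI 1640.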
# Pf growth 96h: inhibits malaria parasite growth, 96 h. P. falciparum luciferase reporter growth, 96 h. Potency, µM (titrated, usually from 28.7 µM), actives largely listed as inhibitors. 6.9% of 320,000 active; active means well fitted inhibition curve with a large enough effect; inconclusive means small, poorly fitted or top-dose-only effect, or another doubt; inactive means no such curve, though single readings can be large or run the other way
#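 Erythrocytes infected with luciferase-expressing P. falciparum were dispensed at 2% hematocrit and 0.05% parasitemia (final), then incubated with compounds 96 hours at 37 C in 5% CO2. Luminescence after detection reagent addition reported growth.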
# RE007 growth inh: less growth of the S. pombe RE007 Vpr strain; S. pombe RE007 Vpr strain, BacTiter-Glo ATP luminescence, 24 h; Potency, µM (highest dose often 92.2 µM), most hits filed as inhibitors; 0.21% of 360,000 active; active means well fitted falling curve with a large enough effect; inconclusive means small, poorly fitted or top-dose-only effect; inactive means no such curve, though single readings can be large or run the other way; further: nearly all actives have a fitted effect of over 50% in size
#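 Fission yeast RE007 carrying one integrated HIV-1 vpr copy, seeded at OD 0.01 in PMG+AL medium with 23 nL pinned compound. Grown 24 h at 30 degrees; viability read by BacTiter-Glo luminescence after 5 min.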
# NS1 function inh: inhibitors of influenza NS1 protein function. Potency, µM (top dose mostly 46.1 µM). 0.4% of 270,000 active; further: actives are rising curves; nearly all actives have a fitted effect of over 50% in size
#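 Compounds were scored for reversing the slow growth caused by influenza A NS1 in S. cerevisiae, measured by optical density at 600 nm. Assay medium contained 2% galactose at pH 6.0; NS1-free yeast of the same strain were the positive control.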
# SARS PLP yeast: inhibitors of SARS-CoV papain-like protease in yeast; Potency, µM (titrated, usually from 32.9 µM), actives largely listed as activators; AID 485353; 0.19% of 330,000 active; S. cerevisiae expressing SARS-CoV PLpro, growth rescue; further: nearly all actives have a fitted effect of over 55% in size
# NS1 inh valid: validation of influenza NS1 protein function inhibitors; influenza NS1 function cell assay, 15-point titration; shares compounds with NS1 function inh; AID 492980; 1,400 tested, under 10 active; activity change, negative = inhibition, % at 32.9 µM
# Flu PR8 replic: influenza virus titer reduction, NS1 project; virus titer (log TCID50), log10 TCID50 at 5 µM; MDCK infected influenza A/PR/8/34, virus titer TCID50; active compounds read low; shares compounds with NS1 function inh; 30% of 95 active; call rule not given here
# A number is an active result; i = inactive; ? = inconclusive; nt = no result given; [ ] = another dose, or the depositor's remark. Hits are enriched below; roughly 9.5% of the tested compounds scored in any of these assays. Unless noted, the call rests on the fitted dose curve.
SMILES,Pf growth 48h,Pf growth 96h,RE007 growth inh,NS1 function inh,SARS PLP yeast,NS1 inh valid,others
O=C(CN1CCN(c2cccc(C(F)(F)F)c2)CC1)N(C1CC1)C1CCS(=O)(=O)C1 (stereo not drawn),i,?,i,nt,i,nt,
CCOc1ccc(NC(=O)CCS(=O)(=O)c2ccc3c(c2)CCCN3C(C)=O)cc1,?,i,i,11µM,i,i,
Cc1cnn(-c2cc(N/N=C/c3ccccc3Cl)ncn2)c1,i,i,i,14µM,i,i,
COc1ccc(S(=O)(=O)NCCc2ccco2)cc1OC,i,i,i,3.2µM,i,i,
CCOC(=O)C1CCN(c2c(NCc3ccc(C(=O)O)cc3)c(=O)c2=O)CC1,nt,nt,nt,i,nt,nt,
COc1ccc(C2C3=C(CC(C)(C)CC3=O)Oc3ncn4nc(-c5cccnc5)nc4c32)cc1 (stereo not drawn),nt,nt,i,i,nt,nt,
CC(Sc1ncn[nH]1)C(=O)Nc1ccc(Cl)cn1 (stereo not drawn),i,i,i,nt,i,nt,
Cn1nc(-c2ccccc2)c(C#N)c1Sc1cccc(Cl)c1,?,10µM,i,?,i,i,
Cc1ccc(C(=O)NCC(=O)OC(C)C(=O)Nc2ccc(N(C)C)cc2)cc1C (stereo not drawn),i,i,i,nt,i,nt,
CCN(C(=O)COC(=O)CCC(=O)c1cccs1)c1c(N)n(Cc2ccccc2)c(=O)[nH]c1=O,i,i,i,nt,i,nt,
CC(=O)c1ccc2c(c1)C1C(Cl)C(Sc3ccccc3[N+](=O)[O-])CC1C(c1ccccc1[N+](=O)[O-])N2 (stereo not drawn),2.3µM,?,i,2µM,i,i,
CCOC(=O)C1CCN(c2c(NCc3ccc(C(=O)NCCOC)cc3)c(=O)c2=O)CC1,i,i,i,i,i,nt,
O=C(/C=C/c1ccccc1[N+](=O)[O-])Nc1cc(S(=O)(=O)N2CCOCC2)ccc1N1CCOCC1,nt,nt,i,nt,nt,nt,
O=C(Nc1ccc2c(c1)CCC2)c1cccc(S(=O)(=O)N2CCN(c3ccccc3)CC2)c1,nt,?,i,13µM,i,i,
CC(=O)Nc1ccc(-c2ccc3nnc(C)n3n2)cc1,i,?,i,nt,i,nt,
Cc1cccc(Nc2nnc(SC/C(O)=C(\C#N)c3nc4ccccc4[nH]3)s2)c1,?,?,i,13µM,i,i,
Cc1ccc(S(=O)(=O)/C(=C\N(C)C)c2cnc(Cl)s2)cc1,i,?,i,i,i,nt,
C/C=C/COC(=O)c1[nH]c2c(c1C)C(=O)CC(c1ccc(N(C)C)cc1)C2 (stereo not drawn),?,i,i,13µM,i,?,
COc1ccccc1NS(=O)(=O)c1ccc(C)c(NC(=O)c2ccc(S(=O)(=O)N3CCCCCC3)cc2)c1,?,?,i,20µM,?,i,
COCCn1c(SCc2ccccc2Cl)nc2c1c(=O)[nH]c(=O)n2C,i,i,i,i,i,nt,
Cc1cc(NC(=O)c2ccccc2)ncc1NC(=O)c1ccco1,i,nt,?,?,i,i,
O=S(=O)(Nc1cccc(Cl)c1)c1ccc(-n2cccn2)cc1,i,?,i,i,i,nt,
O=C(c1cc2ccccc2o1)N1CCN(S(=O)(=O)c2cccs2)CC1,nt,?,i,10µM,i,i,
CCc1ccc(Nc2nnc(SCC(=O)Nc3cccc(S(=O)(=O)NC4=NCCCCC4)c3)s2)cc1,i,?,nt,11µM,i,i,
COc1ccccc1CN(C)C(=O)COC(=O)c1ccc(Cl)nc1,nt,nt,i,nt,i,nt,
SMILES,Pf growth 48h,Pf growth 96h,RE007 growth inh,NS1 function inh,SARS PLP yeast,NS1 inh valid,others
O=S(=O)(Nc1ncnc2c1oc1ccccc12)c1ccc(Cl)s1,i,i,i,1.1µM,i,i,
O=C(/C=N/O)NCCCN1CCOCC1,i,?,nt,?,i,i,
Cc1ccc(/C=N/NC(=O)CN(Cc2ccccc2)S(=O)(=O)c2ccc3c(c2)OCCO3)cc1,?,i,i,13µM,i,i,Flu PR8 replic=i
COc1ccc2oc(C)c(C(=O)c3ccccc3)c2c1,nt,nt,i,nt,nt,nt,
CCC(C(=O)NCCN1CCN(C)CC1)n1c(C)c2cnn(-c3ccccc3)c(=O)c2c1C (stereo not drawn),?,?,i,?,i,i,
COc1cc(NC(=O)c2ccccc2)c(OC)cc1NC(=O)CN1C(=O)NC2(CCCCC2C)C1=O (stereo not drawn),?,?,i,nt,i[6.58 µM],nt,
Cc1cc(C)cc(NC(=O)CSc2nc3c(oc4ccccc43)c(=O)n2-c2ccccc2)c1,?,?,i,5µM,i,?,
CC1(C)C(c2ccccc2)=NC(c2ccc(F)cc2)N1O (stereo not drawn),i,i,i,i,i,nt,
COc1cc(NC(=O)c2ccc(Cl)cc2)c(OC)cc1NC(=O)CN1CCCCC1,i,i,i,nt,i,nt,
CC(Cc1cccs1)NC(=O)Nc1ccc(Cl)cc1 (stereo not drawn),i,nt,i,i,i,nt,
CC1CCC(C(C)C)C(OC(=O)CSc2nc(N)cc(=O)[nH]2)C1 (stereo not drawn),i,i,i,8.9µM,i,i,
O=C1C=CC(=O)C(C2=C3C(=O)N(CCc4ccccc4)CC(=O)N3CCC2)=C1,i,i,i,14µM,i,i,
O=c1[nH]c(C2CCCN(S(=O)(=O)c3ccccc3)C2)nc2c1nnn2Cc1ccccc1Br (stereo not drawn),?,?,i,7.1µM,?,?,
COc1cc(C)c(N)cc1C(C)C,i,nt,i,i,i,nt,
O=C1CC(SC(=S)C2CCCC2=O)C(=O)N1 (stereo not drawn),nt,nt,i,nt,nt,nt,
Cc1ccc(CNC(=O)CSc2nc3ccsc3c(=O)n2NC(=O)c2ccccc2)cc1,i,i,i,i,i,nt,
CCc1cc2c(=O)c(-c3nc4ccccc4n3C)coc2c(CN2CCOCC2)c1O,i,nt,i,?,?,nt,
COc1ccccc1N1CCN(C2CCCN(C(=O)c3cscn3)C2)CC1 (stereo not drawn),i,?,i,?,i,i,
O=C(NC1CCCc2ccccc21)c1cccc(S(=O)(=O)N2CCN(c3ccccc3)CC2)c1 (stereo not drawn),10µM,nt,i,11µM,?,i,
CC1C(=O)N2CCCc3cc(NC(=O)C(=O)NCCc4ccc(F)cc4)cc1c32 (stereo not drawn),?,?,i,nt,i,nt,
CSc1cccc(NC(=O)CCCOc2cc(=O)n(C)c3ccccc23)c1,nt,nt,i,nt,nt,nt,
COc1ccc2nc3n(c(=O)c2c1)-c1cc(Cl)ccc1C(=O)NC3Cc1ccccc1 (stereo not drawn),nt,nt,nt,nt,i,nt,
COc1cccc(N2C(=O)CC(Nc3ccc(N4CCOCC4)cc3)C2=O)c1 (stereo not drawn),i,i,i,i,i,nt,
Cc1cn(CC(=O)NCC(C)c2ccccc2)c(=O)[nH]c1=O (stereo not drawn),nt,nt,i,nt,nt,nt,
O=C(NNc1nc(-c2ccccc2)c2cc(Br)ccc2n1)c1ccc(S(=O)(=O)N2CCOCC2)cc1,i,i,i,11µM,i,i,
Cc1ccnc(NC(=O)CCc2c[nH]c3ccccc23)c1,i,i,i,i,i,nt,
